# Screens (PubChem)
# ERG-DNA inh: ERG Ets/DNA interaction inhibition | P11308 | fluorescence polarization, His-ERG Ets domain / labelled DNA | Potency, µM (series often up to 76.9 µM), most hits filed as inhibitors | hit rate 0.028% among 370,000; active = well fitted inhibition curve with a large enough effect in the polarisation, with a control signal flat; inconclusive = small, poorly fitted or top-dose-only effect, or effect the other way, or a change in a side signal; inactive = no such curve, though single readings can be large or run the other way; the % refers to the polarisation;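 note: polarization taken with two DNA probes labelled with fluorescein and Texas red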
#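 His-tagged ERG Ets domain (1 uM in the protein solution; 300mM KCl, 50mM Tris-HCl, 1mM EDTA, 1mM DTT, pH 7.5) received compound, then a probe mix of 5 nM fluorescein-DNA and 100nM Texas-615-DNA. Fluorescence polarization was read for both dyes.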
# RECQ1 helicase: blocks DNA unwinding by human RECQ1; RECQ1 DNA unwinding, red fluorescence kinetic read; Potency, µM (series often up to 57.3 µM), usual class: inhibitors; hit rate 0.54% among 240,000; AID 2549; note: nearly all actives have a fitted effect of over 30% in size
#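 RECQ1T1 50 nM; forked duplex (20 bp + 30-nt ss tails) 200 nM, ATP 2 mM final; pH 8.0, 2 mM MgCl2, 2.5 ug/ml poly(dI-dC); 15 min compound preincubation; discontinuous kinetic read over 2 h at RT.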
# BLM inh-1: inhibitors of human Bloom syndrome helicase BLM; AID 2528; recombinant BLM DNA unwinding, fluorescence dequenching; P54132; hit rate 0.2% among 350,000; Potency, µM (top dose mostly 56.1 µM), usual class: inhibitors; note: nearly all actives have a fitted effect of over 35% in size
# TexasRed fluor: counter-screen for TRb-SRC2 inhibitors: fluorescence interference | TRb/SRC2 Texas Red total fluorescence interference | hit rate 0.29% among 280,000 | Potency, µM (series often up to 106 µM); active = well fitted curve in either direction with a large enough effect; inconclusive = small, poorly fitted or top-dose-only effect
#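 Flags fluorescent or light-absorbing compounds by total fluorescence, S + 2P, at 555 nm excitation and 632 nm emission. Mixture: 20 nM Texas Red SRC2 peptide, 0.6 uM human TRb LBD, 1 uM T3, 5% DMSO; compound exposure 5 h at ambient temperature.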
# TRb-SRC2 inh: inhibitors of human thyroid hormone receptor beta-SRC2 interaction; hit rate 0.065% among 280,000; Potency, µM (top dose mostly 106 µM), actives largely listed as inhibitors; P10828; TRbeta-SRC2 peptide binding, fluorescence polarization; receptor liganded with 1 µM T3; note: nearly all actives have a fitted effect of over 50% in size
# Target sequence (P10828 whole entry, looked up): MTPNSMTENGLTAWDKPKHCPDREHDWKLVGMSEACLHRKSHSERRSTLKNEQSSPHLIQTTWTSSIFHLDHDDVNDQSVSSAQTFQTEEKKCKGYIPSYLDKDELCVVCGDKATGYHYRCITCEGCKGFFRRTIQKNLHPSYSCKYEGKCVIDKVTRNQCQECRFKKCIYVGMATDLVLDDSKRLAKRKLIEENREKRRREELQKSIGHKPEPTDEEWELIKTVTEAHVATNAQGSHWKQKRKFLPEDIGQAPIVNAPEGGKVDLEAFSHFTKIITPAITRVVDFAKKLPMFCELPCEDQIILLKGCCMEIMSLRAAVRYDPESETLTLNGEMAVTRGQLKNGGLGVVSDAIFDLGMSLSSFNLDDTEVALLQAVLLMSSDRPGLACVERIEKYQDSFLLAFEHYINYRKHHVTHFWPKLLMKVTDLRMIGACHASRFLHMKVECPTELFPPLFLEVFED
#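 A fluorescence polarization screen tested compounds at multiple concentrations against complex formation between 0.6 uM TRb ligand-binding domain and 20 nM Texas Red SRC2 peptide, with 1 uM T3 present; readout after 5 hr.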
# RGS12 GoLoco inh: RGS12 GoLoco-Gai1 interaction inhibition; Potency, µM (series often up to 61.6 µM), actives largely listed as inhibitors; AID 880; Gai1:RGS12 GoLoco peptide FP, rhodamine, 10 min; hit rate 0.44% among 230,000; P63096; active = well fitted inhibition curve with a large enough effect, not every such curve was filed as active; inactive = no such curve, though single readings can be large or run the other way; note: nearly all actives have a fitted effect of over 30% in size
# BLM inh-2: confirmation of inhibitors of human Bloom syndrome helicase BLM; shares compounds with BLM inh-1; hit rate 40% among 220; BLM DNA unwinding, fluorescence quenching, biochemical; Potency, µM, most hits filed as inhibitors; AID 2585;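 note: strand separation dequenches TAMRA so unwinding raises red fluorescence; series mostly up to about 69 µM; nearly all actives have a fitted effect of over 45% in size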
# Numbers stand for hits; 0 = inactive; ? = inconclusive; - = not tested or not shown; [ ] = dose if it differs, or a comment. The list is not random: actives were taken first. Their share in the collection is about 0.71%. Unless noted, calls come from the whole dose curve; as a rule, active = well fitted curve in the direction sought with a large enough effect; inconclusive = small, poorly fitted or top-dose-only effect, or another doubt; inactive = no such curve, though single readings can be large; an effect the other way counts as inactive or inconclusive.
SMILES,ERG-DNA inh,RECQ1 helicase,BLM inh-1,TexasRed fluor,TRb-SRC2 inh,RGS12 GoLoco inh,BLM inh-2
Cc1cc(/C=C2\SC(=S)NC2=O)c(C)n1-c1cccc(O)c1,0,0,0,0,0,0,-
NC(C(=O)O)C(O)c1ccc(O)c(O)c1 (configuration not stated),-,-,?,0,0,0,-
COc1cccc(N2CCN(CC(=O)NC(=O)NCc3ccco3)CC2)c1,0,?,11µM,0,0,0,0
O=C(COC(=O)c1c2c(nc3ccccc13)/C(=C/c1ccco1)CC2)NC1CCCC1,0,?,8.9µM,?,0,0,?
Nc1cc(S(=O)(=O)O)ccc1O,-,0,-,0,0,0,-
Cc1cc(Cc2cc(C)cc(C(C)(C)C)c2O)c(O)c(C(C)(C)C)c1,-,-,-,0,0,-,-
O=C(Nc1ccc2nc(-c3ccco3)c(-c3ccco3)nc2c1)N1CCN(c2ccccn2)CC1,0,0,4.5µM,0,0,0,?
CC(C)C[C@H](NC(=O)[C@H](Cc1cnc[nH]1)NC(=O)[C@@H](N)Cc1cnc[nH]1)C(=O)NCC(=O)NCC(=O)N[C@@H](C)C(=O)N[C@@H](CCCCN)C(=O)N[C@@H](CCC(N)=O)C(=O)N[C@@H](C)C(=O)NCC(=O)N[C@@H](CC(=O)O)C(=O)N[C@H](C(=O)O)C(C)C,-,0,0,0,0,-,-
CCOc1cc(/C=N/NC(=O)c2ccc(-c3csc(Nc4ccc(C)cc4)n3)cc2)ccc1OCC(=O)O,0,0,16µM,0,0,0,32µM
CCC(C)n1c(NC(=O)c2ccccc2)c(C#N)c2nc3ccccc3nc21 (configuration not stated),0,0,10µM,0,0,0,?
CC(C)Cn1c(N)c(C(=O)NCC2CCCO2)c2nc3ccccc3nc21 (configuration not stated),0,0,8.9µM,0,0,0,0
COc1ccc(NC(=O)Nc2sc3nc4n(c(=O)c3c2C)CCC(C)CC4)cc1OC (configuration not stated),0,-,0,0,0,-,-
O=C(N=Nc1c(O)[nH]c2ccc([N+](=O)[O-])cc12)c1ccccc1[N+](=O)[O-],0,0,0,0,0,0,-
COc1ccco1,-,0,0,0,0,-,-
Cc1cc(OCC(=O)Nc2cc(-c3nc4ncccc4o3)ccc2C)ccc1Cl,0,-,28µM,0,0,-,?
S=C(Nc1cccc(Cl)c1)Nc1cccc2cnccc12,?,0,4µM,0,0,0,?
CC(=O)Nc1ccc(NC(=O)C2(c3cccs3)CCOCC2)cc1,0,-,0,0,0,-,-
CC(=O)NC1C(O)O[C@H](C(=O)O)[C@@H](O)[C@@H]1O (some centres not stated),-,0,0,0,0,-,-
CCCc1nc2ccccc2c(=O)n1-c1ccc(C(=O)OCC)cc1,0,0,7.9µM,0,0,0,0
CCN(CC)C(=O)Cn1c(=O)n(-c2ccc(Cl)c(Cl)c2)c(=O)c2c(C)c(C(=O)N(CC)CC)sc21,0,-,0,0,0,-,-
COc1ccc(-c2csc(NC(=O)CSc3nc(C)nc4sc(C(=O)O)c(C)c34)n2)cc1,0,0,32µM,0,0,0,32µM
CCOc1ccc(C2C3=C(CCCC3=O)Nc3ccc4ncccc4c32)cc1 (configuration not stated),0,0,0,0,0,0,-
Cc1c(C(=O)OCC2CCCO2)[nH]c2c1C(=O)CC(c1ccco1)C2 (configuration not stated),0,25µM,14µM,?,0,0,18µM
O=c1[nH][nH]c2c(N=Cc3ccccc3O)ccc(F)c12,?,?,28µM,0,0,0,?
CCCCN1C(=O)N(C)C2NC(=O)NC21 (configuration not stated),0,0,0,0,0,0,-
SMILES,ERG-DNA inh,RECQ1 helicase,BLM inh-1,TexasRed fluor,TRb-SRC2 inh,RGS12 GoLoco inh,BLM inh-2
Oc1ccc(N=Cc2ccc(OCc3ccccc3)cc2)cc1,14µM,?,32µM,0,40µM,0,0
COc1ccc(N(C)S(=O)(=O)c2ccc3c(c2)CCN3C(=O)CCC(=O)O)cc1,0,-,0,0,0,-,-
Cc1ccc(NC(=O)CN2C=NS(=O)(=O)c3ccccc32)c(C)c1,0,-,0,0,0,-,-
CC(C)([CH2][Sn]([CH2]C(C)(C)c1ccccc1)([CH2]C(C)(C)c1ccccc1)[O][Sn]([CH2]C(C)(C)c1ccccc1)([CH2]C(C)(C)c1ccccc1)[CH2]C(C)(C)c1ccccc1)c1ccccc1,-,0,0,0,0,-,-
O=C(CNC(=O)/C=C/c1ccco1)N=Nc1c(O)[nH]c2ccccc12,0,-,20µM,-,-,-,20µM
COc1ccc(OC)c(CNC(=O)c2cc3ccc4cccnc4c3[nH]2)c1,0,-,0,0,0,-,-
